Assay results from PubChem BioAssay AID485364 (National Center for Advancing Translational Sciences (NCATS), 2010).
The whole screen tested about 360,000 compounds, of which about 11,000 (3.1%) were called active. Where a call stands in place of a potency, no number is given. Roughly 4% stayed inconclusive and do not appear here. The call rests on the fitted dose curve; in most records, active means well fitted inhibition curve with a large enough effect; inconclusive means small, poorly fitted or top-dose-only effect; inactive means no such curve, though single readings can be large or run the other way. This excerpt belongs to a sample that is enriched for actives.

The molecules below were run against Schistosoma mansoni thioredoxin glutathione reductase (TGR) (UniProt Q962Y6) (assay: qHTS Assay for the Inhibitors of Schistosoma Mansoni Peroxiredoxins). Conditions: purified TGR, DTNB reduction, TNB absorbance 405 nm; series mostly up to 114 µM.
Description: Schistosomiasis is a major neglected tropical disease that currently affects over 200 million. It is caused by different species of flatworms, such as Schistosoma mansoni. Over the last century, drugs to treat the disease have evolved from potassium antimonyl tartrate, artemisinin, oxamniquine, to praziquantel, with praziquantel remaining the universally-used single drug of choice over the past three decades. However, transmission rates have changed little with praziquantel, and there is evidence for the development of drug resistant parasites. Because there is currently no suitable alternative therapy available, there is an urgent need to identify new targets and drugs for schistosomiasis treatment. Thioredoxin glutathione reductase (TGR), one uniquely positioned S. mansoni enzyme, has been identified as a major component of the worms' distinct and compressed antioxidant "firewall". TGR is a multifunctional enzyme that catalyzes the interconversion between reduced and oxidized forms of both glutathione (GSH) and thioredoxins, thus making it an attractive new antiparasitic target. Recently, a quantitative high-throughput screen of the NIH Molecular Libraries Small Molecule Repository (MLSMR, ~71K at the time of the screen in 2007) was performed using an assay that targeted both TGR and peroxiredoxin2 (Prx2, an H2O2-reducing enzymatic component of the S. mansoni redox "firewall") by following the decrease of NADPH fluorescence. […] Additional mechanistic link between exogenous NO donation and parasitic injury for the oxadiazole-2-oxide class of compounds was also expanded and better defined. Although the screen addressed both TGR and Prx2, the assay required post-screen target deconvolution for further characterization of the actives. In addition, the fluorescence assay was also subject to fluorescence interference from compound library members. We have developed a 1536-well-based kinetic HTS assay to address TGR alone. The assay followed the reduction of 5, 5'-dithiobis (2-nitrobenzoic acid) (DTNB) (Ellman's reagent) by NADPH and measured the increase in absorbance at 412 nm of the reaction product, TNB. […] This assay format can be used to screen the current MLSMR collection (with >300K compounds available) to find novel TGR inhibitors. Furoxan is a good choice to serve as a positive control in the primary HTS assay.
Three microliters of reagents (100 uM NADPH and 20 nM TGR or 100 uM NADPH as no-enzyme control) were dispensed into 1,536-well black clear-bottomed plates. Compounds (23 nL) were transferred via Kalypsys pin tool equipped with 1536-pin array (10 nL slotted pins, V&P Scientific, San Diego, CA). The plates were then be incubated for 15 min at room temperature, and 1 uL aliquot of 500 uM NADPH were added, immediately followed by a 1 uL aliquot of 15 mM DTNB to start the reaction. The plate was transferred to a ViewLux high-throughput CCD imager (Perkin-Elmer, Wellesley, MA) where kinetic measurements of the TNB absorbance were acquired using a 405 excitation filter. Throughout the screen, reagent bottles and all liquid lines were made light-tight to minimize reagent degradation. All screening operations were performed on a fully integrated robotic system (Kalypsys, San Diego, CA) containing one RX-130 and two RX-90 anthropomorphic robotic arms (Staubli, Duncan, SC). Library plates were screened starting from the lowest and proceeding to the highest concentration, and a "double-dipping" step of the highest concentration was required to access higher concentrations of compounds. Vehicle-only plates, with DMSO being pin-transferred to the entire column 5-48 compound area, were inserted uniformly at the beginning and the end of each library in order to monitor for and record any shifts in the background, which can be affected by reagent dispensers or loss in enzyme activity overtime. […]
Further: nearly all actives have a fitted effect of over 60% in size.
Potency means the concentration at half of the fitted maximal effect.

Structure (SMILES) | Potency
CCc1ccc(NC(=O)c2cnc3c(-c4ccccc4)c(C)nn3c2C)cc1 | inactive
COc1ccc(C(=O)Nc2cccc(C(=O)OCc3cc(=O)n4c5c(sc4n3)CCCC5)c2)cc1 | inactive
CCN(CC)c1cc(NC2CCCCC2)c2c3c(onc13)-c1ccccc1C2=O | inactive
Cc1cccn2c(=O)c(C(=O)NC(C)c3ccccc3)cnc12 (centres undefined) | inactive
CCOC(=O)c1[nH]c(C)c(CCC(=O)N2CCN(c3ccccc3)CC2)c1C | inactive
Cc1ccc(-n2nc(CO)c(C(=O)NCCc3ccccc3)n2)cc1 | inactive
CCc1cc2c(cc(C(=O)OC)n2Cc2nc(-c3ccc(C)cc3)oc2C)s1 | inactive
COc1ccc(C2NC(=O)N(C)C3=C2C(=O)N(c2ccc(C(=O)O)cc2)C3)cc1 (centres undefined) | inactive
COc1ccccc1NC(=O)CCN1CCN(c2ccc(Cl)cc2)CC1 | inactive
COC(=O)c1ccc(CSc2ccccc2C)o1 | inactive
O=C(CC(n1cncn1)C(Cl)(Cl)Cl)c1ccc([N+](=O)[O-])cc1 (centres undefined) | 0.282 µM (active)
CCOC(=O)c1ccccc1NC(=O)CC1Nc2ccccc2NC1=O (centres undefined) | 39.8 µM (active)
COc1ccc(NS(=O)(=O)c2cc3c4c(c2)CC(=O)N4CCC3)cc1Cl | inactive
COc1cccc(N2CC(NC(=O)/C=C\c3ccccc3)CC2=O)c1 (centres undefined) | inactive
CC1CC(C)CN(C(=O)CSc2ccsc2[N+](=O)[O-])C1 (centres undefined) | inactive
O=c1cc(CO)oc(C(Nc2cccc(C(F)(F)F)c2)c2ccccn2)c1O (centres undefined) | 11.2 µM (active)
COc1ccc(-n2c(SCC(=O)NCc3cccs3)nnc2-c2ccoc2C)cc1 | 39.8 µM (active)
C=CCn1c(SCC(=O)NCc2ccccc2)nnc1-c1cc(Br)ccc1O | inactive
Cc1cc(C)nc(S/C=C/C(=O)c2ccccc2)n1 | 1.12 µM (active)
COc1ccc(NC(=O)CCCc2nnc3n(CCC(C)C)c(=O)c4sccc4n23)c(OC)c1 | inactive
CCOc1ccc(/C=C(\C#N)c2nc3ccccc3c(=O)[nH]2)cc1OC | inactive
O=C(CCn1nnc2ccccc21)OCC(=O)c1ccc([N+](=O)[O-])cc1 | inactive
Cc1ccc(CN2COc3cc(C)c4c(oc(=O)c5ccccc54)c3C2)cc1 | inactive
O=C(CNC(=O)Cc1ccccc1)N=Nc1c(O)[nH]c2ccc(Br)cc12 | inactive
CCNC(=O)c1cc2n(n1)CCCN(Cc1ccc(C)cc1)C2=O | inactive

Structure (SMILES) | Potency
COc1ccc(NC(=O)C2CCCN(S(=O)(=O)c3cccc4nonc34)C2)cc1Cl (centres undefined) | inactive
Cc1nn(CC(=O)NCc2ccccn2)c(C)c1[N+](=O)[O-] | inactive
CNC(=O)c1c(NC(NC(=O)c2ccco2)C(=O)c2ccc(Cl)cc2)sc2c1CCCC2 (centres undefined) | 25.1 µM (active)
Cc1cc(NC(=O)CCC(=O)N(CC(=O)NC2CCCC2)c2ccc(F)cc2)no1 | inactive
CCC(C)NC(=O)CCCc1ccccc1 (centres undefined) | inactive
CCOC(=O)c1c(NC(=O)COc2cc(C)ccc2C(C)C)sc(C)c1C | inactive
Cc1ccc(-c2nc(CSCC(=O)NC3CCN(Cc4ccccc4)CC3)c(C)o2)cc1 | inactive
COC(=O)c1scc(-c2ccc(C)cc2)c1S(=O)(=O)Nc1cc(Cl)c(OC)cc1OC | inactive
O=C(O)c1c(CNCc2cccc(F)c2)c2ccccc2n1Cc1ccccc1 | inactive
O=C(/C=C/c1ccc(F)cc1)NC(=S)NNC(=O)c1cccnc1 | inactive
Cc1cccc(NC(=O)COC(=O)CCc2ccccc2)c1C | inactive
CCc1nn(CC(=O)N2CCN(c3cccc(C(F)(F)F)c3)CC2)c(=O)c2cc3occc3n12 | inactive
CN1CCN(c2oc(-c3ccc(COc4ccc(Cl)cc4)o3)nc2C#N)CC1 | inactive
CCC(=O)N1CCc2cc(Br)cc(S(=O)(=O)NCc3ccc(Cl)cc3)c21 | inactive
CCc1cc2c(cc3c(=O)n(CC(=O)NCc4cccc(Cl)c4)nc(CC)n32)s1 | inactive
COc1ccc(NC(=O)CSc2nc3ncccc3[nH]2)c(OC)c1 | inactive
O=C(N/N=C/C=C/c1ccco1)c1cccs1 | 3.55 µM (active)
COc1c(Cl)cc(C(=O)N(Cc2ccccc2F)C2CCS(=O)(=O)C2)cc1Cl (centres undefined) | inactive
Cc1ccccc1C(=O)N(Cc1ccc(N(C)C)cc1)CC1CCCO1 (centres undefined) | inactive
O=C(c1ccco1)N1CCN(C(=S)Nc2cc(F)cc(F)c2)CC1 | inactive
CCN1CCCC1CNC(=O)c1cc2c(=O)n(C)c3ccccc3c2n1C (centres undefined) | 50.1 µM (active)
COc1ccccc1C1=Nc2cccc3cccc(c23)N1 | inactive
CCO[C@H]1OC(C(=O)O)=C[C@@H](C2CCCCC2)[C@@H]1CCCO | inactive
COc1ccccc1-c1cc2nc(C)c(CCC(=O)O)c(C)n2n1 | inactive
CC1(C)CC(=O)C/C(=N\NC(=O)c2cccs2)C1 | inactive

Structure (SMILES) | Potency
Cc1ccc(CN2CCC(n3nccc3NC(=O)CCCc3ccccc3)CC2)o1 | inactive
COc1cccc(N2C(=O)CC(N3CCc4ccccc4C3)C2=O)c1 (centres undefined) | 39.8 µM (active)
Cc1ccc(-n2nc(C)c(/C=N/NC(=O)c3cccs3)c2Cl)cc1 | inactive
O=C(NCc1ccccn1)c1ccc2nc(-c3ccco3)c(-c3ccco3)nc2c1 | 0.891 µM (active)
CC(=O)Nc1ccc(S(=O)(=O)N2CCSCC2)cc1 | inactive
Cc1cccc(C(=O)N2c3nc(-c4ccco4)nn3C3(CCCCC3)[C@@H]3CCCC[C@@H]32)c1 | 35.5 µM (active)
Fc1ccccc1/C=C1\CCCC2=C1Nc1ncnn1C2c1ccccc1F (centres undefined) | 1.26 µM (active)
N#C/C(=C\c1cccc(F)c1)c1nc(-c2cc3c(ccc4ccccc43)oc2=O)cs1 | inactive
O=C(COC(=O)c1cnc(Cl)c(Cl)c1)NCc1ccco1 | inactive
COc1ccc(S(=O)(=O)c2c(Nc3cccc(Cl)c3)sc(C(=O)c3ccccc3)c2N)cc1 | inactive
COc1ccc(CNC(=O)Cn2nnc(-c3ccc(S(C)(=O)=O)cc3)n2)cc1 | inactive
COc1ccccc1Nc1nc(N)nc(N)c1S(=O)(=O)c1ccccc1 | inactive
Cc1c2cnn(CC(=O)NCCCN3CC(C)CC(C)C3)c(=O)c2c(C)n1Cc1ccc(Cl)cc1 (centres undefined) | inactive
CCOC(=O)c1c(SCC(=O)Nc2cccc(C)c2C)nc(=O)[nH]c1C | inactive
CCCn1c2ccccc2c2cnn(CC(=O)N(C)c3ccccc3CC)c(=O)c21 | inactive
Cc1c(Cl)cccc1NC(=O)Nc1ccc(C(=O)N2CCCC2)cc1 | inactive
Cc1c(CNC(C)c2ccccc2)c(C(=O)O)c(C)n1Cc1c(F)cccc1Cl (centres undefined) | inactive
Cc1ccc(Cl)cc1N1CCN(S(=O)(=O)c2cc3[nH]c(=O)c(=O)[nH]c3cc2C)CC1 | inactive
O=C(NCc1ccccc1Cl)c1cccn1-c1nnc(N2CCCCC2)s1 | inactive
O=C(CCS(=O)(=O)c1cc(Br)cc2c1N(C(=O)C1CC1)CC2)Nc1ccc(Br)cc1F | inactive
O=C(NCc1ccco1)c1sc2cccc(F)c2c1Cl | 39.8 µM (active)
CN(C)S(=O)(=O)c1cccc(NC(=O)COC(=O)/C=C/c2cccs2)c1 | inactive
COC(=O)C1=C(C)N(C)C(C)=C(C(=O)OC)C1c1cccc(Br)c1 | inactive
CC(=O)N1c2ccc(S(=O)(=O)N3CCCCCC3)cc2CC1C(=O)NCc1ccccc1C (centres undefined) | inactive
CC(C(=O)NC1CCCC1)N1CCN(S(=O)(=O)c2ccccc2Cl)CC1 (centres undefined) | 35.5 µM (active)

Structure (SMILES) | Potency
Cc1ccc(C(=O)Nc2cc3c(cc2N2CCCC2)n(C)c(=O)c(=O)n3C)cc1 | inactive
Cc1cc(Cl)ccc1OCC(=O)N(Cc1ccc(N(C)C)cc1)C1CCS(=O)(=O)C1 (centres undefined) | inactive
CCOC(=O)C(=O)C1C(=O)Nc2ccccc21 (centres undefined) | 28.2 µM (active)
COc1ccc(CCNC(=O)CCCCn2c(=O)c3ccccc3n(Cc3ccccc3C)c2=O)cc1OC | inactive
COC(=O)c1sccc1NC(=O)CCC1CCCC1 | inactive
CCOC(=O)c1ccc(NC(=O)CCn2c(=O)oc3ccccc32)cc1 | inactive
Cc1ccc(NC(=O)c2cccnc2C(=O)Nc2ccc(C)cc2)cc1 | inactive
Cc1cc(C)cc(NS(=O)(=O)c2ccc(-c3cc(C)no3)s2)c1 | inactive
COC(=O)c1ccccc1SC1CC(=O)N(c2cccc(C)c2)C1=O (centres undefined) | 50.1 µM (active)
COc1ccc(Cl)cc1NC(=O)C(C)Sc1nc2c(c(=O)[nH]1)CCCC2 (centres undefined) | inactive
COc1ccc(-c2nnc(NC(=O)CS(=O)(=O)c3ccc(Cl)cc3)o2)c(OC)c1 | inactive
COc1ccc(OC)c(NC(=O)C2CCCN(S(=O)(=O)c3ccc4c(c3)CCCC(=O)N4)C2)c1 (centres undefined) | inactive
COc1ccc(S(=O)(=O)NCc2cccn2Cc2cccc(C)c2)cc1 | inactive
COC(=O)CN(c1cccc(C(C)=O)c1)S(C)(=O)=O | 50.1 µM (active)
Cc1cc(NC(=O)c2cccc(Cl)c2)ccc1-c1cc2ccccc2oc1=O | inactive
CCCCOC(=O)c1ccc(N2C(=O)CC(N3CCN(C/C=C/c4ccccc4)CC3)C2=O)cc1 (centres undefined) | inactive
Cc1cc(C)cc(NC(=O)CSc2oc(-c3ccccc3)nc2S(=O)(=O)c2ccc(Cl)cc2)c1 | inactive
COc1ccc(-c2cn3nc(N4CCC(C(=O)Nc5cccc(C)c5C)CC4)sc3n2)cc1 | inactive
COc1ccccc1NC(=O)[C@H](COCc1ccccc1)NC(=O)OC(C)(C)C | inactive
Cc1ccc2c(=O)c(C(=O)c3ccc(F)cc3)cn(CC(=O)NC3CCCCC3)c2n1 | inactive
COc1cc(C(=O)Nc2ccc(OCc3cc(=O)n4ccc(C)cc4n3)cc2)cc(OC)c1OC | inactive
CCOc1ccc(CN2CCN(Cc3c[nH]c4ccccc34)CC2)cc1 | inactive
COC(=O)c1ccc(OC)c(Cn2c(=O)n(Cc3ccccc3)c(=O)c3c2c2cc(OC)ccc2n3C)c1 | inactive
O=C(O)CCn1cc(C=C2C(=O)NC(=S)NC2=O)c(-c2cccc(Br)c2)n1 | 31.6 µM (active)
